Measured values reported in PubChem BioAssay AID1347076 (National Center for Advancing Translational Sciences (NCATS), 2019).
Hit rate of the full screen: of about 400,000 compounds, about 13,000 (3.2%) were called active. Roughly 18% stayed inconclusive and do not appear here. What follows is part of a selection rich in actives, with near analogues and random picks from the rest. Values without a mark were called inactive. Calls follow the shape of the dose curve; as a rule, active = well fitted cell-killing curve with a large enough effect; inconclusive = small, poorly fitted or top-dose-only effect, or effect the other way; inactive = flat fitted curve, though single readings scatter.

Assay: qHTS assay for MDR1-selective chemotherapeutics: Primary screen using the drug-selected MDR subline cells KB-V1; also: nearly all actives have a fitted effect of over 60% in size
Settings: KB-V1 MDR cells viability, CellTiter-Glo, 72 h; series mostly up to 46.1 µM; activity change, negative = cytotoxicity: at the top concentration
Text: A prime difficulty in effectively treating cancer is the development of cellular resistance to multiple structurally unrelated anticancer drugs, a phenomenon known as multidrug resistance (MDR). […] Numerous strategies to overcome P-gp-mediated MDR have been explored, including the design of drugs that evade recognition and efflux, and development of inhibitors to block efflux and restore drug accumulation. […] An alternative approach is to exploit resistance by identifying drugs that target MDR cells over the non-resistant parental cells from which they were selected. […] The development of MDR1-selective agents represents a new strategy for resolving multidrug resistance, as it remains a long-standing clinical challenge for cancer chemotherapy.
Our goal is to identify compounds that selectively kill P-gp-expressing MDR cells. We will identify MDR1-selective compounds by comparing toxicity of compounds in the screening library against parental, drug-naive (KB-3-1) adenocarcinoma cells as well as their drug-selected MDR sub-line (KB-V1). The differential toxicity of compounds against these two cell lines will be used to identify MDR1-selective compounds, whose cytotoxicity is potentiated, rather than diminished, by P-gp expression. This assay will be utilized to conduct a quantitative high-throughput screen (qHTS) in collaboration with the NIH Chemical Genomics Center to identify selective agents, and probe hits arising from the screen will be validated using secondary assays and characterized through a well-established follow-up research program. This screen was run against the entire NCGC library collection of about 400,000 compounds.
NIH Molecular Libraries Probe Production Network [MLPCN]
NIH Chemical Genomics Center [NCGC]
PI: Michael Gottesman, National Cancer Institute, NIH
Briefly, 5 microL of media containing either KB-V1 cells (columns 1-2, 4-48) are dispensed into Greiner white, treated solid-bottom 1536-well assay plates (media-only control is added to column 3). Compounds are then transferred via Kalypsys pin tool equipped with 1536-pin array (10 nL slotted pins, V&P Scientific, San Diego, CA). Following addition of compound, the plates are incubated at 37 degrees C for 72 hours. CellTiter-Glo (2.5 µL/well) is then added, and the plates are read in a ViewLux reader (Perkin-Elmer, clear luminescence filter, 1 second exposure, 1x binning) following a 10 minute incubation. All cells are dispensed in DMEM phenol-red free media containing 10% FBS.
Library plates were screened starting from the lowest and proceeding to the highest concentration. Vehicle-only plates, with DMSO being pin-transferred to columns 5-48, will be inserted uniformly at the beginning and the end of each library in order to monitor and record any shifts in the background, which can be affected by reagent dispensers or loss in enzyme activity over time. Screening data will be corrected, normalized, and concentration-effect relationships will be derived by using publicly-available NCGC, NCATS curve fitting algorithms (http://ncgc.nih.gov/pub/openhts).
% is scaled to controls: 0 for no effect and ±100 for the full control effect; potency is read from the fitted curve at half-maximal effect.

| Structure (SMILES) | activity change, negative = cytotoxicity [%] | Potency |
| --- | --- | --- |
| COc1ccc(CC(=O)Nc2c3c(nn2-c2cccc(Cl)c2)CS(=O)C3)cc1 (stereo not given) | -4.66 | – |
| S=C(Nc1ccc(Br)cc1Cl)NC1CCN(Cc2ccccc2)CC1 | – | 11.6 µM (active) |
| CC1Cc2[nH][nH]c(=O)c2C(C2CCCC2)O1 (stereo not given) | 24.7 | – |
| O=C(Cn1c(=O)nc(-c2ccccc2)c2cc(Cl)ccc21)NCc1ccc(Cl)cc1 | 15.8 | – |
| COc1ccc([C@H]2N[C@]3(CCCN(CC4CCCCC4)C3=O)[C@H]3C(=O)N(C)C(=O)[C@@H]23)cc1 | -23 | – |
| CCCCCCNC(=O)O[C@H]1CN(C(=O)OC(C)C)N(C(=O)OC(C)C)[C@@H]2CN(S(=O)(=O)c3ccc(C)cc3)C[C@]12O | -29.2 | – |
| CN(C)CCNC(=O)c1ccc(Cl)c2cc3ccccc3nc12 | – | 2.06 µM (active) |
| Cc1cccc(-c2nc(SCC(=O)Nc3cc(C)on3)c3c(=O)n(C)c(=O)n(C)c3n2)c1 | 8.61 | – |
| Cc1cccc(C(=O)NCC(=O)OCC(=O)N2CC3(C)CC2CC(C)(C)C3)c1 (stereo not given) | -5.3 | – |
| COC(=O)[C@@]1(Cc2ccc(F)cc2)[C@H]2c3cc(C(=O)N(C)C)n(CCc4c[nH]c5ccc(OC)cc45)c3C[C@H]2CN1C(=O)c1ccccc1 | – | 18.4 µM (active) |
| Cc1cc(C)c2nc3nc(C)cc(C)c3c(N)c2c1 | – | 18.4 µM (active) |
| O=C(CNC(=O)N1CC(=O)Nc2ccccc21)Nc1ccc(Br)cc1F | 10.8 | – |
| COc1cc(NC(=O)Cn2nc(-c3ccc(C)c(C)c3)ccc2=O)cc(OC)c1 | 8.58 | – |
| COc1ccccc1Oc1ccc(S(=O)(=O)Nc2cccnc2)cc1 | – | 2.59 µM (active) |
| CCOc1ccc(NS(=O)(=O)c2ccc(C(=O)NCC3CCCO3)cc2)cc1 (stereo not given) | -27.3 | – |
| COc1c(C)cc(C(O)c2ncc(-c3cccc(C(F)(F)F)c3)[nH]2)cc1C (stereo not given) | -11 | – |
| COc1cccc(N2CCN(C(=O)CCCCCn3c(=O)[nH]c4ccccc4c3=O)CC2)c1 | 1.41 | – |
| CCc1nn(CCCC(=O)NCc2ccccc2OC)c(=O)c2cc3occc3n12 | -0.332 | – |
| COc1ccc(C(=O)N[C@H](C(=O)NCc2ccccc2)C(C)C)cc1 | 0 | – |
| CC(C)c1cc(C(=O)N/N=C/C(Br)=C/c2ccccc2)n[nH]1 | -26.2 | – |
| CCCNS(=O)(=O)c1ccc(CCC(=O)N2CCCC2)cc1 | -7.52 | – |
| CC(C)(C)c1ccc(C(=O)NNC(=O)Cc2ccccc2)cc1 | 3.78 | – |
| COc1cc(C)cc(CN2CCC(Cc3ccccc3)CC2)c1O | -10.3 | – |
| O=C(NCCc1ccccc1)c1ccc2c(c1)N(Cc1ccccc1)CCS2 | -0.57 | – |
| CCN(CCCNC(=O)Cn1ncc2c3ccccc3n(C)c2c1=O)Cc1ccccc1 | 10.1 | – |
| Cc1nn(-c2ccccc2)c(C)c1NC(=O)COC(=O)c1cc(Cl)ccc1O | -4.72 | – |
| O=C(C1CCCO1)N1CCN(C(=O)C23CC4CC(CC(C4)C2)C3)CC1 (stereo not given) | 18.8 | – |
| COC(=O)C[C@H]1C=C[C@@H](NS(=O)(=O)c2ccc(C)cc2)[C@@H](CO)O1 | 6.54 | – |
| O=C(CSc1nnc2scc(-c3ccc(F)cc3)n12)NCc1ccco1 | -5.87 | – |
| O=C(Nc1ccc2c(c1)CCC2)c1cccc(S(=O)(=O)Nc2ccccc2Cl)c1 | – | 20.6 µM (active) |
